# According to PubChem BioAssay (NCATS):
# “And” between values parts separate entries of the source, which are not always exact repeats. Equal entries are not always repeated. Records with an inconclusive call do not appear. The source made the active and inactive calls. Calls come from the whole dose curve; as a rule, active = well fitted inhibition curve with a large enough effect; inconclusive = small, poorly fitted or top-dose-only effect; inactive = no such curve, though single readings can be large or run the other way. Where a SMILES comes first, the peptide text is derived from it. The star is where a group is joined. Cbz = O=C(OCc1ccccc1)*; CH2Cl = ClC*
# Experiment: Primary qHTS for inhibitors of nuclear receptor binding SET domain protein 2 (NSD2) in an RCH-ACV wild type WT cells (2C) (AID 1645877); note: nearly all actives have a fitted effect of over 70% in size
# Settings: RCH-ACV (leukaemia line) NSD2 WT (2C) viability, CellTiter-Glo, 72 h; series mostly up to 44.9 µM
# Source text: Assay Provider: Jonathan D. Licht, MD
# University of Florida College of Medicine, Gainesville, FL
# Mutations in epigenetic regulators are common in relapsed pediatric acute lymphoblastic leukemia (ALL). Here, we uncovered the mechanism underlying the relapse of ALL driven by an activating mutation of the NSD2 histone methyltransferase (p.E1099K). […] Correction of this mutation restored glucocorticoid sensitivity. The transcriptional response to glucocorticoids was blocked in NSD2 mutant cells due to depressed glucocorticoid receptor (GR) levels and the failure of glucocorticoids to autoactivate GR expression. […] Pre-treatment of NSD2 p.E1099K cell lines and PDX samples with PRC2 inhibitors reversed glucocorticoid resistance in vitro and in vivo.
# High-throughput drug screening of isogenic RCH-ACV cell lines was performed at the National Center for Advancing Translational Science (NCATS), National Institutes of Health as previously described (1). Briefly, isogenic RCH-ACV NSD2 p.E1099K mutant (9B) and WT cells (2C) were plated at 500 cells/well in a 1536-well plate with a 72-hour incubation with compounds prior to addition of CellTiter-Glo to assess cell viability. NCATS libraries screened include: NPC, MIPE 5.0, Kinase and NPACT. To determine compound activity in the qHTS assay, the concentration-response data for each sample was plotted and modeled by a four-parameter logistic fit yielding IC50 and efficacy (maximal response) values. The area under the curve (AUC) of the dose-response curve ensures both efficacy (magnitude of cell killing) and potency (concentration that elicits cell killing) are accounted for in the analysis of activity.
# 1. Tobie D Lee, Olivia W Lee, Kyle R Brimacombe, Lu Chen, Rajarshi Guha, Sabrina Lusvarghi, Bethilehem G Tebase, Carleen Klumpp-Thomas, Robert W Robey, Suresh V Ambudkar, Min Shen, Michael M Gottesman, Matthew D Hall. A High-Throughput Screen of a Library of Therapeutics Identifies Cytotoxic Substrates of P-glycoprotein. Mol Pharmacol. 2019, Nov;96(5):629-640.
row,SMILES,Potency
1,CC(C)(C)c1ccc(C(=O)Nc2cn3cc(-n4ccnc4)ccc3n2)cc1,inactive
2,CC[C@@H](C)[C@@H]1OC2(C=C[C@H]1C)C[C@@H]1C[C@H](C/C=C(\C)[C@H](O[C@H]3C[C@H](OC)[C@H](O[C@H]4C[C@H](OC)[C@H](NC(C)=O)[C@H](C)O4)[C@H](C)O3)[C@H](C)/C=C/C=C3\CO[C@H]4[C@H](O)C(C)=C[C@@H](C(=O)O1)[C@@]34O)O2 (stereo not given in full),5.05 µM (active)
3,C=C1CCCC2(C)CCC(C(C)(C)OC3OC(C)C(O)C(O)C3OC(=O)/C(C)=C\C)CC12 (stereo not given),10 µM (active)
4,CC1(C)C2CCC(CO[C@@H]3O[C@H](CO[C@@H]4OC[C@](O)(CO)[C@H]4O)[C@@H](O)[C@H](O)[C@H]3O)C1C2 (stereo not given in full),inactive
5,CC1(C)CC[C@]2(C(=O)O)CC[C@]3(C)C(=CCC4[C@@]5(C)C[C@@H](O)[C@H](O)C(CO)(CO)C5CC[C@]43C)C2[C@@H]1O (stereo not given in full),8.93 µM (active)
6,Cc1cc(Nc2nc(-c3ccccc3)nc3ccccc23)n[nH]1,3.25 µM (active)
7,CCCc1cc(C)[nH]c(=O)c1CNC(=O)c1cc(-c2ccnc(N3CCN(C)CC3)c2)cc2c1cnn2C(C)C,9.16 µM (active) and 16.6 µM (active)
8,CC(C)C[C@H](NC(=O)CNC(=O)OCc1ccccc1)C(=O)N[C@@H](Cc1ccccc1)C(=O)CCl (Cbz-Gly-Leu-Phe-CH2Cl),3.65 µM (active)
9,Nc1nccc(-c2c(-c3ccc(F)cc3)ncn2C2CCCCC2)n1,14.5 µM (active) and 10.5 µM (active)
10,C=C1C(=O)O[C@@H]2C[C@]3(C)[C@@H](CCC(C)O)[C@@H]3C[C@H]12 (stereo not given in full),14.5 µM (active)
11,CN1CCN(C2CCN(C(=O)Nc3cc(Oc4ccc(NC(=O)C5(C(=O)Nc6ccc(F)cc6)CC5)c(F)c4)ccn3)CC2)CC1,7.28 µM (active) and 10.5 µM (active)
12,CC1(C(=O)Nc2ccc(F)nc2)CCCN1c1nc(Nc2cc(C3CC3)[nH]n2)c2cccn2n1 (stereo not given),0.649 µM (active)
13,Cn1ccc(NC(=O)c2cc(Oc3ccc(C(=O)N4CCC4)c(F)c3)c3c(c2)OC(C)(C)C3)n1,inactive
14,C=C1C(=O)OC2CC(C)C(CCC(C)=O)=CCC12 (stereo not given),12.9 µM (active)
15,Cc1onc(-c2ccccc2)c1C(=O)N1CCN(c2ccc([N+](=O)[O-])cc2Cl)CC1,inactive
16,Cc1cc(C(C)Nc2ccccc2C(=O)O)c2nc(N3CCOCC3)cc(=O)n2c1 (stereo not given),0.728 µM (active)
17,Cc1nc(NC(=O)N2CCCC2C(N)=O)sc1-c1ccnc(C(C)(C)C(F)(F)F)c1 (stereo not given),2.63 µM (active)
18,Cc1ccc(NC(=O)N2CCN(c3nc(N)nc4sc(-c5cccnc5)nc34)CC2)cc1,0.23 µM (active)
19,COC(=O)C(Cc1ccc(OCCn2c(=O)sc3cc(C(=O)c4ccccc4)ccc32)cc1)C(=O)OC,inactive
20,COC1CC(O[C@H]2CC[C@]3(C)C4CC[C@@]5(C)C(=O)[C@]4(CC[C@@H]3C2)CC[C@@H]5C2=CC(=O)OC2)OC(C)C1OC1OC(COC2OC(CO)C(O)C(O)C2O)C(O)C(O)C1O (stereo not given in full),2.75 µM (active)

row,SMILES,Potency
1,COc1ccc2c(NC(=O)Nc3cccc(C(F)(F)F)n3)ccnc2c1,3.25 µM (active)
2,CCCCOC(=O)NS(=O)(=O)c1sc(CC(C)C)cc1-c1ccc(Cn2ccnc2)cc1,20.9 µM (active)
3,O=C(Nc1ccnc(NC(=O)C2CC2)c1)c1c(Cl)cccc1Cl,2.95 µM (active)
4,C=C1C(=O)OC2/C=C(\CO)CC/C=C(\C=O)C(OC)C(OC(=O)C(C)CC)C12 (stereo not given),5.02 µM (active)
5,C=C1C(=O)OC2C1CCC1(C)C(O)CCC(=C)C21 (stereo not given),16.3 µM (active)
6,Nc1nc(Cl)nc2c1ncn2C1OC(CO)C(O)C1F (stereo not given),0.0082 µM (active)
7,CN(c1ccc(NC(=O)Nc2ccccc2)cc1)S(=O)(=O)c1cnn(-c2ccc(F)cc2)c1,16.3 µM (active)
8,COc1ccc(Cl)c(Nc2ncnc3cc(OCC4CCN(C)CC4)c(OC)cc23)c1,13.2 µM (active)
9,Nc1ncnc2c1nc(Cl)n2C1OC2COP(=O)(O)OC2C1O (stereo not given),2.9 µM (active)
10,CC[C@H]1OC(=O)[C@H](C)[C@@H](O[C@H]2C[C@@](C)(OC)[C@@H](O)[C@H](C)O2)[C@H](C)[C@@H](O[C@H]2O[C@H](C)C[C@H](N(C)C)[C@H]2O)[C@](C)(O)C[C@@H](C)C(=O)[C@H](C)[C@@H](O)[C@]1(C)O,inactive
11,CCCCCCCCC(=O)N[C@H](CN1CCCC1)[C@H](O)c1ccc2c(c1)OCCO2,18.3 µM (active)
12,Cc1cc2ncc(C(=O)NCC(C)(C)NCC(=O)N3CCC[C@H]3C#N)cn2n1,inactive
13,O=S(=O)(NCc1cccc2ccccc12)c1cc(Cl)c(Oc2cccc(N3CCNCC3)c2)s1,5.78 µM (active)
14,CCNC(=O)Nc1ccc(-c2nc3c(c(N4CCOCC4C)n2)CCN(C2COC2)C3)cc1 (stereo not given),0.459 µM (active)
15,CC(C)(C)C1CCN(C(=O)n2ncc(C(O)(c3ccccc3)c3ccccc3)n2)CC1,11.5 µM (active)
16,O=C(CCl)Nc1cccc(NC2=NS(=O)(=O)c3ccccc32)c1,6.61 µM (active)
17,Cc1ccc(NC(=O)c2ccc(CN3CCNCC3)cc2)cc1Nc1nccc(-c2cccnc2)n1,18.3 µM (active) and 14.8 µM (active)
18,COC1C=C(C)C(O)(CO)C2(C)CCCC(C)(C)C12 (stereo not given),inactive
19,CCN(CC)C(=O)c1ccc(Nc2nc(OCC3CCCCC3)c3[nH]cnc3n2)cc1,1.83 µM (active)
20,C#CCOc1ccc2c(c1)c(-c1ccc(C(C)C)cc1)nc(=O)n2C(C)C,11.5 µM (active)
